Results from PubChem BioAssay AID1671202 (University of Kansas High Throughput Screening Laboratory, 2021).
About 6,900 (3.6%) of roughly 190,000 compounds were called active. The sample holds actives, similar compounds and a random draw of the others, so the mix is not that of the screen. Values without a mark were called inactive. Cut-off read from the data, not from the text of the source: active = inhibition above about 50%; inactive = the rest.

What follows are molecules tested against Huntingtin (Homo sapiens) (UniProt P42858) (assay: mutant huntingtin-calmodulin interaction inhibitors – biochemical, AlphaScreen, primary screen (AID 1671202;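 note: 0% = both proteins with DMSO and 100% = one protein alone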)). Settings: AlphaScreen His-mHTT/GST-CaM binding, luminescence; at 15 µM, hits give high values.
Chain of Huntingtin (Homo sapiens) (P42858 whole entry, looked up, stated change not applied): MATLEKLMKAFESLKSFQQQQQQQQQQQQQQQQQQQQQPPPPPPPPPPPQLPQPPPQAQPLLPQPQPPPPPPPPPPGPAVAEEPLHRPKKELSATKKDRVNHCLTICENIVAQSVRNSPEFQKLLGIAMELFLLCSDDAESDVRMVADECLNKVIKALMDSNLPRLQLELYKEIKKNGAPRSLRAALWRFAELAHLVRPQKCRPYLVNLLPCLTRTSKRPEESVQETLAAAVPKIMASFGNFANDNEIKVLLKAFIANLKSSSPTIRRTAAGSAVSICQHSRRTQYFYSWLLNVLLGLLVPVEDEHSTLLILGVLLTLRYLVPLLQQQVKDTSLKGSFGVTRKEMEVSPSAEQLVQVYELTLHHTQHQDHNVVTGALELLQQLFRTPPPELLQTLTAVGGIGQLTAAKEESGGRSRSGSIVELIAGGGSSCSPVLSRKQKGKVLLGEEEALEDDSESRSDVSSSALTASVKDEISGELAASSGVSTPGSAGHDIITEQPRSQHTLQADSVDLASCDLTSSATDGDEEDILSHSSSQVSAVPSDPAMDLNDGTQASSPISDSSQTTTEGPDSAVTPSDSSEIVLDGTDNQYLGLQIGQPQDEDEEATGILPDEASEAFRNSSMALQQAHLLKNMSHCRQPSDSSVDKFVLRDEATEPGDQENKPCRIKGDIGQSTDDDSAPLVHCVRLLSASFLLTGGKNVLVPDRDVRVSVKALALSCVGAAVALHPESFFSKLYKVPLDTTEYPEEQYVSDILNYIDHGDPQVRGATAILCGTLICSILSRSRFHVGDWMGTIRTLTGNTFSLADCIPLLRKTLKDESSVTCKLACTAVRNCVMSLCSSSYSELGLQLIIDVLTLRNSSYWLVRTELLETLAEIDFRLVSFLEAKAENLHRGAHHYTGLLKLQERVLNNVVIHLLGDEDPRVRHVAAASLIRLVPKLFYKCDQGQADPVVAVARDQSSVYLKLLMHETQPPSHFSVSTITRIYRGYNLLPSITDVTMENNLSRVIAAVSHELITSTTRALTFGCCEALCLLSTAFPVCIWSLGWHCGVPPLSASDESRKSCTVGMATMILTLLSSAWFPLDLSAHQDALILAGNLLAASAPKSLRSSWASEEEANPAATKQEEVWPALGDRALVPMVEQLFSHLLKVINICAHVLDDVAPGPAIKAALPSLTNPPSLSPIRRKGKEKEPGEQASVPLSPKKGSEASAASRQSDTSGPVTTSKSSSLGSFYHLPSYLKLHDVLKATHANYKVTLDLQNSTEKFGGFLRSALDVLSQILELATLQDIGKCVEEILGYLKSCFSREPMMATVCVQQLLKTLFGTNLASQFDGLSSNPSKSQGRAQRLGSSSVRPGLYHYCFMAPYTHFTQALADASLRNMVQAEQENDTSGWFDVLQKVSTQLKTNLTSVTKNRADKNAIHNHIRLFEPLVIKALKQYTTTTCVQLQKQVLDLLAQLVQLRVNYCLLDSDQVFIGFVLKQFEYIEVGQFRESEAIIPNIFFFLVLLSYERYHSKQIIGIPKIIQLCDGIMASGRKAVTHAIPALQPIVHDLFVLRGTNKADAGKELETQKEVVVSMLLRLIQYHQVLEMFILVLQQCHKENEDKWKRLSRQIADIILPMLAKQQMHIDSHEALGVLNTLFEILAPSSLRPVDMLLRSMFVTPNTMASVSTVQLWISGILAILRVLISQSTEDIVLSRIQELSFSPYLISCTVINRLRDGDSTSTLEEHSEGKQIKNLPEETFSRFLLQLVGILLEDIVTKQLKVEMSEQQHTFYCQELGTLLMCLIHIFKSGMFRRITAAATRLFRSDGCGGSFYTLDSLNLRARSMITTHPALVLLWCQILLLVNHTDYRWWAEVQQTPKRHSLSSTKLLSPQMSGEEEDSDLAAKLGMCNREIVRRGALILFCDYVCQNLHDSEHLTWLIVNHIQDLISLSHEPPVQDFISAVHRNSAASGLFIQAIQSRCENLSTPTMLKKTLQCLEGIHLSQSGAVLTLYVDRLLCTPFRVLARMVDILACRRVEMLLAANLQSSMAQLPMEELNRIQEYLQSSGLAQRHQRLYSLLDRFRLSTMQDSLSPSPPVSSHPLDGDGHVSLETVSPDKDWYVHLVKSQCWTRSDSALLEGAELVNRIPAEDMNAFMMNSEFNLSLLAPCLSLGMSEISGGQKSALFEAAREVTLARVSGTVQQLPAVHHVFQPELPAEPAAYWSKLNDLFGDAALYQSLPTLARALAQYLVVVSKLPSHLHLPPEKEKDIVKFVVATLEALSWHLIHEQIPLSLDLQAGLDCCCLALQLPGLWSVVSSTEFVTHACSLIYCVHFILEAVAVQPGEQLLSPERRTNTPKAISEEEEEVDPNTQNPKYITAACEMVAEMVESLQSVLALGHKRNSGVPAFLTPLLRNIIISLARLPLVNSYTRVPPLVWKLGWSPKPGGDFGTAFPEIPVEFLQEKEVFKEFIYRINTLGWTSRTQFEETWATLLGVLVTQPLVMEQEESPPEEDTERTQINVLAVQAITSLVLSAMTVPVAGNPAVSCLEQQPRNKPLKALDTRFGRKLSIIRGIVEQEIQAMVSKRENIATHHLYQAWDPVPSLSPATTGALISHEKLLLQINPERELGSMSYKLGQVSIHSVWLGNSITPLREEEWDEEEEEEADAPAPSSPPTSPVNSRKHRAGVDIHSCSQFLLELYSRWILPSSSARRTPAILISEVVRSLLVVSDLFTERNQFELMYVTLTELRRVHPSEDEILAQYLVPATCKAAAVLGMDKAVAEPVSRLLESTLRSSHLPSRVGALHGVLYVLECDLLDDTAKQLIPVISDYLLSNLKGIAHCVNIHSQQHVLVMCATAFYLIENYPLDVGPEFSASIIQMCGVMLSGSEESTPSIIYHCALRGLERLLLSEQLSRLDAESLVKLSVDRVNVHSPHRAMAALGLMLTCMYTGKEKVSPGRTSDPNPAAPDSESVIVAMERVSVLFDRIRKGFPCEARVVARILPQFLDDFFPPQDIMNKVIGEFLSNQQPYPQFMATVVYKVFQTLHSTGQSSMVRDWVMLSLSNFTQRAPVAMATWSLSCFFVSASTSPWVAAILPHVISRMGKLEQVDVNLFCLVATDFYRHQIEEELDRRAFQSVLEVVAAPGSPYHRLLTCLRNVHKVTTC

First: COCCCNC(=O)c1cnn2c(C(F)(F)F)cc(-c3cccs3)nc12
Second: CCNc1cc(NCCNC(=O)c2cccc(F)c2)nc(C)n1
The inhibition of the first is higher: 10% for the first, -7.5% for the second.

Going from `O=C(Nc1ccc(S(=O)(=O)Nc2ccccn2)cc1)C1OC2OC3(CCCCC3)OC2C2OC3(CCCCC3)OC12` (stereo unspecified) to `O=C(NCc1ccccc1Cl)c1cnn2c3c(cnc12)CCCCCC3`, the inhibition falls from 22.5% to -7%.

Compared with `Cc1ccc(SCC(=O)N2CCN(C)CC2)cc1`, `Cc1ccc(Cc2c(C)nc(C)nc2N2CCN(C(=O)c3ccccc3)CC2)cc1` is higher in inhibition: 0.5% for the first, 11.3% for the second.

Compared with `CCc1onc(C)c1C1CCCN1Cc1cc(Br)ccc1F` (stereo unspecified), `CCC(CC)C(=O)Nc1ccc(Br)cc1F` is higher in inhibition: -71.3% for the first, -9.3% for the second.

Going from `CCn1cc(-c2ccc(C)cc2)cc1C(=O)NCc1cccnc1` to `CCn1cc(-c2ccccc2)cc1C(=O)NCc1ccccn1`, the inhibition rises from 46.7% to 47.4%.

Compared with `OCCCc1nc2n(n1)C(c1ccco1)C=C(c1ccc(Br)cc1)N2` (stereo unspecified), `COc1ccccc1CC(=O)N1CCCn2nc(-c3ccc(C)cc3)cc2C1` is higher in inhibition: 34% for the first, 37.9% for the second.

Going from `COc1ccc(N2C(=O)CSC2c2c(F)cccc2Cl)c(OC)c1` (stereo unspecified) to `COc1ccc(OC)c(C=C2Oc3c(ccc(O)c3CN3CCCCC3C)C2=O)c1` (stereo unspecified), the inhibition falls from 1% to -1.3%.

Compared with `COc1cc(SC#N)ccc1N=Cc1c(C)[nH]n(-c2ccc(Br)cc2)c1=O`, `COc1cc([N+](=O)[O-])ccc1N=Cc1c(C)[nH]n(-c2ccc(C)c(C)c2)c1=O` is higher in inhibition: 2% for the first, 11% for the second.

Compared with `COc1cccc2cc(-c3cc(=O)oc4cc5c(cc34)CCCC5)oc12`, `COc1cccc2cc(-c3nc(-c4ccc5c(c4)OCO5)cs3)c(=O)oc12` is lower in inhibition: -2.8% for the first, -9% for the second.

First: O=C(c1c(F)cccc1F)N1CCN(S(=O)(=O)C2CC2)CC1
Second: O=C(c1cccc2c1CCN2C(=O)C1CC1)N1CCOCC1
The inhibition of the first is lower: -10.4% for the first, -4.9% for the second.

First: O=C1Nc2ccccc2Oc2cc([N+](=O)[O-])cc(Oc3ccccc3Br)c21
Second: COc1ccc(-c2c(C)cc3oc(=O)cc(-c4ccccc4)c3c2C)cc1OC
The inhibition of the first is higher: 32% for the first, -2.2% for the second.

Compared with `COc1ccccc1C(=O)N1CCCC2(C1)Nc1cccnc1NC2=NCc1ccccc1` (stereo unspecified), `O=C(c1cnccn1)N1CCCC2(C1)Nc1ccccc1NC2=NCc1ccccc1` (stereo unspecified) is higher in inhibition: 1.03% for the first, 25.6% for the second.

Compared with `c1ccc(CN=C2Nc3ccccc3NC23CCCNC3)cc1` (stereo unspecified), `O=C(c1ccccn1)N1CCC2(C1)NCc1ccccc1NC2=NCc1ccccc1` (stereo unspecified) is lower in inhibition: 25.7% for the first, 12.6% for the second.

Going from `Cc1cccc(-c2csc3c(=O)n(Cc4ccc(F)cc4)cnc23)c1` to `O=C(CCn1c(=O)c2sccc2n(Cc2cccc(Cl)c2)c1=O)NCc1ccccc1`, the inhibition rises from -29.4% to -2%.

First: O=S1(=O)c2ccccc2S(=O)(=O)N1c1cc(F)ccc1F
Second: Cc1ccc(C(=O)NCC2CCCN(S(=O)(=O)c3ccc(F)cc3F)C2)cc1 (stereo unspecified)
The inhibition of the first is higher: 6% for the first, -3.67% for the second.

Compared with `CC12C=CC(O1)C1C(=O)N(c3ccc(Cl)c(C(=O)O)c3)C(=O)C12` (stereo unspecified), `COc1ccc(N2CC(C(=O)Nc3ccc(C(C)C)cc3)CC2=O)cc1` (stereo unspecified) is higher in inhibition: -2% for the first, 0.1% for the second.

Compared with `COc1cccc(N=Cc2cc(Br)ccc2O)c1`, `COc1ccc(-c2nnc(N3CCC(C(=O)NCc4cccc(OC)c4)CC3)o2)cc1` is higher in inhibition: 13% for the first, 21% for the second.

Compared with `O=C1OC(c2ccco2)=N/C1=C/c1ccc2c(c1)OCO2`, `CSC1=N/C(=C\c2ccc3c(c2)OCO3)C(=O)S1` is lower in inhibition: 29% for the first, -2% for the second.

Compared with `COc1cc(Cl)ccc1C(=O)N1CCC(c2nc(CCNC(C)=O)cs2)CC1`, `COCCc1noc(COC2CCCN(C(=O)c3ccccn3)C2)n1` (stereo unspecified) is lower in inhibition: 5.03% for the first, -8.61% for the second.

Compared with `Cc1cccc(C(=O)N2CCCC(C(=O)NC3CCCC3)C2)c1` (stereo unspecified), `Cc1cccc(-c2cc3n(n2)CCCN(C(=O)C(C)Oc2ccccc2)C3)c1` (stereo unspecified) is higher in inhibition: 25.1% for the first, 42.9% for the second.

Compared with `Cc1nn(-c2ccccc2)c(Cl)c1C(=O)N1CCOCC1`, `O=C(c1cc(-c2ccccc2)n[nH]1)N1CCN(c2ncccn2)CC1` is lower in inhibition: 1% for the first, -17.7% for the second.

Going from `COc1ccc(-c2nc(SCC(=O)Nc3ccc(OC(F)(F)F)cc3)[nH]c(=O)c2C#N)cc1` to `COc1ccc(-c2c(C)cc3oc(=O)cc(-c4ccccc4)c3c2C)cc1F`, the inhibition falls from 14% to -2.4%.

Going from `Cc1ccc(N2CC(C(=O)N(C)C(C)C)CC2=O)cc1` (stereo unspecified) to `CCOc1ccccc1Oc1c(C)oc2c(CN(CC)CC)c(O)ccc2c1=O`, the inhibition rises from -4.2% to 3.7%.

First: Cn1nc(-c2nc(-c3cccc(F)c3)no2)c2c1CCN(C(=O)Cc1cccs1)C2
Second: CCc1ccccc1NC(=O)NCCNc1cc(-n2nc(C)cc2C)nc(C)n1
The inhibition of the first is higher: 20.1% for the first, -5.7% for the second.

`CCN(CC)CCC(c1cc(OC)c(OC)c(OC)c1)c1c(OC)cc(OC)c2c(-c3ccccc3)cc(=O)oc12` (stereo unspecified) was tested, and the inhibition was -4.8%.

With `O=[N+]([O-])c1c(Cl)cc(Cl)c2nsnc12` the inhibition was 88% (active).
For `CCn1cc(-c2ccc(F)cc2)cc1C(=O)NC(C)c1cccnc1` (stereo unspecified), the inhibition was 50.5% (active).
For `COc1cc([N+](=O)[O-])ccc1N=Cc1c(C)[nH]n(-c2ccccc2C)c1=O`, the inhibition was 57% (active).
For `COCCNC(=O)N1CCCC2(C1)Nc1ccccc1NC2=NCc1ccccc1` (stereo unspecified), the inhibition was 97.7% (active).
In the case of `CC(C)(C)C(=O)N1CCCC2(C1)Nc1ccccc1NC2=NCc1ccccc1` (stereo unspecified), the inhibition is reported as 100% (active).
In the case of `O=C1/C(=C/c2ccc3c(c2)OCO3)CCC/C1=C\c1ccc2c(c1)OCO2`, the inhibition is reported as 58% (active).
In the case of `Cc1nn(-c2ccccc2)c(C)c1N1CCN(C(=O)c2cc(-c3ccccc3)n[nH]2)CC1`, the inhibition is reported as 98.9% (active).
In the case of `CC(C)c1ccc(N2CC(C(=O)N(C)Cc3ccccc3)CC2=O)cc1` (stereo unspecified), the inhibition is reported as 56.5% (active).
In the case of `COc1ccccc1CCC(=O)N1CCCn2nc(-c3cccc(C)c3)cc2C1`, the inhibition is reported as 68.3% (active).
With `CCN(CC)C(=O)CC(c1ccc2c(c1)OCO2)c1c(OC)cc(OC)c2c(-c3ccccc3)cc(=O)oc12` (stereo unspecified) the inhibition was 74.9% (active).
`CCN(CC)CCC(c1ccc2c(c1)OCO2)c1c(OC)cc(OC)c2c(-c3ccccc3)cc(=O)oc12` (stereo unspecified) was tested, and the inhibition was 101% (active).
In the case of `CSc1cccc(NC(=O)NCCNc2cc(-n3ccnc3C)nc(C)n2)c1`, the inhibition is reported as 99.9% (active).
